From PubChem BioAssay
Only some compounds are listed: those with a hit (about 3.1% of all), similar ones and a draw of the others.
AF4-AF9 inh – inhibitors of AF4 peptide binding to AF9, primary screen, biochemical, AlphaScreen, biotin-AF4 peptide, FLAG-AF9, single point | Protein AF-9 (Homo sapiens), P42568 | inhibition, % at 10 µM | 0.47% of 350,000 active | AID 651704, 2012;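 active = every replicate reaching a set inhibition limit, whatever the replicate mean, cut at about 25% in these data; inconclusive = mean inhibition reaches that limit but some replicates miss it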;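 note: 0% = plate neutral control median and 100% = total signal loss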
RAD54 branch – inhibitors of human RAD54 branch migration, primary screen, biochemical, fluorescence, single point; DNA repair and recombination protein RAD54-like (Homo sapiens), Q92698; 0.14% of 360,000 active; RAD54 Holliday junction branch migration, FAM/BHQ fluorescence; AID 602329, 2012; inhibition, % at 10.4 µM;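 active = mean normalized replicate activity at least 40 and at least half of replicates scoring 40 or more; inconclusive = only one of the two criteria met; inactive = mean below 40 and under half of replicates reaching 40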;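 note: 0% = median of neutral control wells and 100% = median of positive control wells; inhibitors cause a drop in the FAM fluorescence signal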
Target sequence (Q92698 whole entry, looked up): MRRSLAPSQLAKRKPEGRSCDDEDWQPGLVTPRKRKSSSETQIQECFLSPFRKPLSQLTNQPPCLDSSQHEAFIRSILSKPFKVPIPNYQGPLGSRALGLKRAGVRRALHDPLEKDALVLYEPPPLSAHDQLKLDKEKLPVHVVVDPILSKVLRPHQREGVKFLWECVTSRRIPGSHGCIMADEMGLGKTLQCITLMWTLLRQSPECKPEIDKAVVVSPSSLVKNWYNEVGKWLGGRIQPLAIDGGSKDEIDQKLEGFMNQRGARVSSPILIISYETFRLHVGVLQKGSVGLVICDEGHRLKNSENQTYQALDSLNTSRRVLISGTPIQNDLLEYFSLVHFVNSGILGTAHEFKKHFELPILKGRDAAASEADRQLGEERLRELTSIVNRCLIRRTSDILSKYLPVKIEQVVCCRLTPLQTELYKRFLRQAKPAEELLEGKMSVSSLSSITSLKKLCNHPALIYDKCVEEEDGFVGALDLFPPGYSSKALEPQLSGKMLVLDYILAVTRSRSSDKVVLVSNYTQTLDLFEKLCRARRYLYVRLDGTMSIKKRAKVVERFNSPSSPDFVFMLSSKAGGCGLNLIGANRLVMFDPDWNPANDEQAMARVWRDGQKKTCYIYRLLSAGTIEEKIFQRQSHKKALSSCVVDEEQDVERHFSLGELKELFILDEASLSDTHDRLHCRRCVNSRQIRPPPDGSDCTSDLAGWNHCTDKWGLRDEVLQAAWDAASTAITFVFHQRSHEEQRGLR
DENV2 CPE rescue – inhibitors of DENV2 cytopathic effect, primary screen, cell-based, plate reader, single concentration; DENV2-infected cells, cytopathic effect rescue; CPE inhibition, % at 9.99 µM; 1.7% of 350,000 active; AID 651640, 2012; in the data active = CPE inhibition above about 20%, passing the limit was not always enough; inconclusive = no clear call, values can overlap the other calls; tested in BHK-21 cells;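 note: 0% = median of neutral control wells and 100% = median of positive control wells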
GSIS activator – GLuc luminescence reporter in INS-1E cells, primary screen for activators of glucose-dependent secretion of insulin. INS-1E GLuc reporter insulin secretion, 2-3 h. activation, % at 16.6 µM. 0.61% of 370,000 active;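 active = lowest replicate activation of at least 40%, so every replicate reaches that level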;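 note: 0% = median of neutral control wells and 100% = median of IBMX positive control wells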
RAD52 inh – RAD52 DNA annealing inhibitors, primary screen, biochemical, FRET, single point, set 2; 0.46% of 360,000 active; DNA repair protein RAD52 homolog (Homo sapiens), P43351; recombinant RAD52 DNA annealing, FRET fluorescence; AID 651710, 2012; inhibition, % at 18.7 µM;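 active = every replicate showing at least 50% inhibition; inconclusive = mean inhibition at least 50% but not in every replicate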
dFosB act-1 – activators of delta FosB homodimer, primary screen, biochemical, fluorescence polarization, TAMRA-CDK5 oligo, single point; activation, % at 25 µM; 0.99% of 340,000 active; purified delta FosB; percent of positive-control signal above neutral wells; Protein FosB (Mus musculus), P13346;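 active = mean activation above about 17%, with every replicate also reaching it, limit read from the data, passing the limit was not always enough; inconclusive = only one of the two conditions met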
dFosB act-2 – activators of mouse delta FosB DNA binding, confirmation, biochemical, fluorescence polarization, TAMRA-CDK5 oligo, cherry-picked samples; purified delta FosB; normalised: neutral wells 0, positive control 100; AID 588690, 2011; 2,400 tested, under 10 active; activation, % at 24.9 µM; shares compounds with dFosB act-1;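 active = highest replicate activation at or above 34% and every replicate reaching that threshold; inconclusive = meets only one of the two criteria; inactive = meets neither criterion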;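 note: higher polarization means more probe DNA bound by delta FosB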
An asterisk follows results filed as active.

COc1cccc(-c2nnc(NC(=O)c3cccs3)s2)c1 was read as AF4-AF9 inh -10, DENV2 CPE rescue -4, GSIS activator -10, RAD52 inh 1, dFosB act-1 34* and dFosB act-2 1.
`CN1CCN(C(=O)C[C@@H]2CC[C@@H]3[C@H](COC[C@@H](O)CN3C(=O)Nc3ccc(F)cc3)O2)CC1` gave AF4-AF9 inh -5, RAD54 branch -5, DENV2 CPE rescue -2, GSIS activator 1 and RAD52 inh 0.
`C[C@@H]1CCCCO[C@@H](CN(C)C(=O)Nc2ccccc2)[C@H](C)CN([C@H](C)CO)C(=O)c2cc(NC(=O)c3ccccc3)ccc2O1` gave AF4-AF9 inh 2, RAD54 branch -4, DENV2 CPE rescue -3, GSIS activator -4 and RAD52 inh -26.
Cc1ccc(S(=O)(=O)Nc2ccc3c(c2)C(=O)N([C@@H](C)CO)C[C@@H](C)[C@H](CN(C)Cc2ccccc2)OCCCC[C@@H](C)O3)cc1 was read as RAD54 branch 12, DENV2 CPE rescue 2 and GSIS activator -8.
For CCC[C@@H](CN1CCC[C@H]1CN1C(N)=NC[C@@H]1Cc1ccccc1)N1C[C@@H](Cc2ccccc2)N(CCCC2CCCC2)C1=N the results were RAD54 branch 19 and dFosB act-1 6.
`Cc1c(-c2nc(N)nc(Nc3ccccc3)n2)oc2ccccc12` gave dFosB act-1 52* and dFosB act-2 -1.
`O=S(=O)(NC1CC1)c1ccc(S(=O)(=O)N2CCCC3(CCCCC3)C2)cc1` gave RAD54 branch 0, GSIS activator 24, dFosB act-1 16* and dFosB act-2 7.
Screening Cc1ccc(-c2csc(/C=C3\SC(C)C(=O)N3CC(=O)Nc3ccccc3F)n2)cc1 (stereo not drawn) returned AF4-AF9 inh 5, RAD54 branch -2, DENV2 CPE rescue 0, RAD52 inh -17, dFosB act-1 18* and dFosB act-2 0.
Cc1c(Cl)cccc1NC(=O)NCc1ccc(F)cc1 was read as AF4-AF9 inh -2, DENV2 CPE rescue 0, GSIS activator 7, RAD52 inh -12, dFosB act-1 28* and dFosB act-2 -3.
`CCN1CCSc2ccc(C(=O)NCc3ccccc3Br)cc21` gave AF4-AF9 inh -3, RAD54 branch -2, DENV2 CPE rescue -4, GSIS activator 8, RAD52 inh -10 and dFosB act-1 -14.
For C[C@H]1CN([C@@H](C)CO)C(=O)c2cc(/C=C/c3ccccc3)cnc2O[C@H]1CN(C)C(=O)C1CC1 the results were GSIS activator -9.
Screening O=C(CSc1nc2ccccc2c(=O)n1Cc1ccc(Cl)cc1)NCc1cccs1 returned AF4-AF9 inh 0, RAD54 branch 10, DENV2 CPE rescue -5, GSIS activator 4, RAD52 inh -12, dFosB act-1 27* and dFosB act-2 0.
Cc1ccc(-c2nc(NC(=O)CSc3nnnn3-c3ccccc3)ns2)cc1 was read as RAD54 branch 0, dFosB act-1 38* and dFosB act-2 2.
Screening O=C(Cc1nnc(NC(=O)c2ccccc2)s1)N/N=C/c1ccco1 returned AF4-AF9 inh -17, RAD54 branch 3, RAD52 inh -1, dFosB act-1 21* and dFosB act-2 4.
CC(=O)Nc1ccc2c(c1)CC(=O)N(C)C[C@@H](C)[C@H](CN(C)S(C)(=O)=O)O2 was read as GSIS activator 24.
CC(=O)c1sc(NC(=O)CCS(=O)(=O)c2ccc(Cl)cc2)nc1C was read as AF4-AF9 inh -3, DENV2 CPE rescue 0, GSIS activator 25, RAD52 inh -3, dFosB act-1 21* and dFosB act-2 0.
For O=C(Nc1ccc(NC(=O)c2sc3ccccc3c2Cl)cc1Cl)c1ccco1 the results were dFosB act-1 41* and dFosB act-2 3.
For COc1ccc(CNCCC(c2ccc(F)cc2)c2ccc(OC)cc2)cc1 (stereo not drawn) the results were GSIS activator 5, dFosB act-1 21* and dFosB act-2 4.
Screening CCC(=O)Nc1ccc2c(c1)C(=O)N(C)C[C@H](OC)[C@H](C)CN[C@@H](C)CO2 returned AF4-AF9 inh -1, RAD54 branch -6, DENV2 CPE rescue -5, GSIS activator 7 and RAD52 inh -14.
Screening CC(C)C[C@@H](CN1CCC[C@@H]1CN1C(=O)C(=O)NC[C@@H]1Cc1ccccc1)N1C[C@H](Cc2ccccc2)N(CC2CCCCCC2)C(=O)C1=O returned AF4-AF9 inh -13, RAD54 branch 9, DENV2 CPE rescue 7, RAD52 inh 6, dFosB act-1 35* and dFosB act-2 5.
Screening COCCN(C(=O)COC(=O)COc1ccc(Cl)c(C)c1)c1c(N)n(Cc2ccccc2)c(=O)[nH]c1=O returned AF4-AF9 inh 0, RAD54 branch -11, DENV2 CPE rescue -2, GSIS activator -11, RAD52 inh 1 and dFosB act-1 -6.
C/C(=N/O)c1ccc2c(c1)OCCOCCOc1cc(/C(C)=N/O)ccc1OCCOCCO2 was read as GSIS activator 24, dFosB act-1 21* and dFosB act-2 5.
Screening Cc1ccc(NC(=O)C(=O)NCc2ccc(/C=C(/C#N)C(=O)NCc3cccnc3)o2)cc1 returned RAD54 branch 7, GSIS activator -20 and dFosB act-1 -18.
Nc1c(C(=O)Nc2ccccc2Cl)nnn1-c1ccc2c(c1)OCCO2 was read as AF4-AF9 inh inconclusive, RAD54 branch -1, DENV2 CPE rescue 1, GSIS activator 1, RAD52 inh -8, dFosB act-1 43* and dFosB act-2 4.
O=C(CSc1nc2c([nH]c3ccccc32)c(=O)n1-c1ccc(F)cc1)NCc1ccco1 was read as AF4-AF9 inh 0, RAD54 branch 3, DENV2 CPE rescue inconclusive, GSIS activator -6, RAD52 inh 7, dFosB act-1 19* and dFosB act-2 2.
For Cc1cn(C(C)C)c(=O)n(-c2ccccc2)c1=O the results were AF4-AF9 inh -7, RAD54 branch 14, DENV2 CPE rescue 12, RAD52 inh -4 and dFosB act-1 0.
